From PubChem BioAssay (NCI) come the findings set out here.

About 83,000 compounds went through this panel and 20% of them were active in at least one assay; those are over-represented in the sample as a whole.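 Assay: single dose, 48 h. Readout: percent growth (0 = no net growth; negative = cell death). Active: <10.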 The source made the active and inactive calls.

What all share (test): NCI-60 one-dose screen, 48 h (100 = growth as untreated, 0 = no growth, -100 = all killed)
What all share (details): 10 µM unless noted

In assay [1] the test system is T-47D breast.
Assay [2] relates to BT-549 breast.
In assay [3] the test system is MDA-MB-435 melanoma.
For assay [4], the system named is SW-620 colon.
For assay [5], the system named is HCT-116 colon.
In assay [6] the test system is HCC-2998 colon.
In assay [7] the test system is KM12 colon.
Assay [8] deals with MCF7 breast.

Regarding `CCCCCCCCCCCCC[N+](C)(C)Cc1ccccc1`, the growth is 15.1% (inactive) in assay [1]; -72.9% (active) in assay [2]; -73.6% (active) in assay [3]; -37.6% (active) in assay [4]; -89.9% (active) in assay [5]; -80.5% (active) in assay [6]. Besides, the growth in assay [7] was -93.6% (active).

As for `O=C(Nc1ccc(Cl)cc1)c1cc2cc(F)ccc2cc1O`, the growth in assay [1] was -7.01% (active); in assay [2] it was 1.77% (active); in assay [3], 10.5% (inactive); in assay [4] it was 15.5% (inactive); in assay [8], 7.1% (active); in assay [6], 27.8% (inactive). Further, the growth in assay [7] is 12.3% (inactive).

For the compound `Cc1ccc(/C=C2\SC(=S)N(CC(=O)NCCCN3CCOCC3)C2=O)cc1`, the growth in assay [1] is 90.4% (inactive); in assay [3], 99.4% (inactive); in assay [4], 103% (inactive); in assay [8], 91.5% (inactive); in assay [5], 100% (inactive); in assay [6] it was 102% (inactive). Moreover, the growth in assay [7] is 105% (inactive).

As for `CN1CCN=C1c1ccc(NC(=O)c2ccc(C(=O)Nc3ccc(C4=NCCN4C)cc3)cc2)cc1`, the growth in assay [1] is 86.7% (inactive); in assay [2], 97.5% (inactive); in assay [3], 108% (inactive); in assay [4], 102% (inactive); in assay [8] it was 76.5% (inactive); in assay [6] it was 112% (inactive). Moreover, in assay [7], the growth is 98.7% (inactive).

As to `O=S(=O)(Nc1ccc(Br)c(Cl)c1)c1ccc(-c2cnc(C3CC3)o2)cc1`, the growth in assay [1] is 30.9% (inactive); in assay [2], 38.3% (inactive); in assay [3] it was -17.1% (active); in assay [4] it was 19.3% (inactive); in assay [8] it was 11.7% (inactive); in assay [6] it was 45.9% (inactive). In assay [7], the growth is 33.8% (inactive).

Regarding `C=C1c2nc3ccccc3n2C=C(c2ccc(OC)cc2)N1Cc1ccccc1`, the growth in assay [1] was 59.9% (inactive); in assay [3], 95.1% (inactive); in assay [4], 88.7% (inactive); in assay [8], 86.3% (inactive); in assay [5], 73.7% (inactive); in assay [6], 82.1% (inactive). For the same compound, in assay [7], the growth was 98.5% (inactive).

On to `Cn1c(NCCc2ccc(O)c(O)c2)nc2c1c(=O)n(Cc1ccc(Cl)c(Cl)c1)c(=O)n2C`, for which the growth in assay [1] was 58% (inactive); in assay [2], 67.1% (inactive); in assay [3], 73% (inactive); in assay [4], 76.5% (inactive); in assay [8], 79% (inactive); in assay [6], 90.6% (inactive). In addition, the growth in assay [7] is 71.9% (inactive).

As for `O=C1NC(=O)C(c2ccc(Cl)cc2Cl)N1` (centres undefined), the growth in assay [1] is 111% (inactive); in assay [2], 122% (inactive); in assay [3], 113% (inactive); in assay [4], 106% (inactive); in assay [8], 101% (inactive); in assay [7] it was 104% (inactive).

As for `CC(C)(C)CC(C)(C)c1ccc(OCCOCC[N+](C)(C)Cc2ccccc2)cc1`, the growth in assay [1] was -7.78% (active); in assay [3] it was -81.1% (active); in assay [4] it was -39.2% (active); in assay [8], -80.4% (active); in assay [5], -27.9% (active); in assay [6], -32.5% (active). Besides, the growth in assay [7] was -91.3% (active).

In the case of `CCNC(=O)Oc1ccc(/C(=C(\C)c2ccc(Cl)cc2)c2ccc(OCCN3CCCCC3)cc2)cc1`, the growth was 27.8% (inactive) in assay [1]; 43.4% (inactive) in assay [3]; 9.64% (active) in assay [4]; 21.7% (inactive) in assay [8]; 37.4% (inactive) in assay [5]; 75.1% (inactive) in assay [6]. Also, the growth in assay [7] was 37.3% (inactive).

Regarding `CSc1nc2c(c(=O)[nH]1)C1(C(=O)Nc3ccccc31)c1c(nc(SC)[nH]c1=O)N2`, the growth in assay [2] was 107% (inactive); in assay [3], 104% (inactive); in assay [4], 99.1% (inactive); in assay [8], 102% (inactive); in assay [5] it was 106% (inactive); in assay [6], 104% (inactive). The growth in assay [7] was 103% (inactive).

As for `O=C(N=Nc1c(O)[nH]c2ccccc12)c1cc(-c2ccccc2)on1`, the growth in assay [1] was 97.6% (inactive); in assay [3] it was 110% (inactive); in assay [4], 97.8% (inactive); in assay [8] it was 87.9% (inactive); in assay [6], 111% (inactive); in assay [7] it was 101% (inactive).

Consider `CC(C)CC1C(=O)N2CCC[C@H]2C2(O)O[C@](NC(=O)C3C=C4c5cccc6[nH]c(Br)c(c56)C[C@H]4N(C)C3)(C(C)C)C(=O)N12` (some centres undefined), for which the growth in assay [1] is 47.2% (inactive); in assay [3] it was 62.8% (inactive); in assay [4] it was 52.3% (inactive); in assay [8], 39.7% (inactive); in assay [5], 36.1% (inactive); in assay [6], 89.1% (inactive). For the same compound, the growth in assay [7] is 40.3% (inactive).

On to `Cc1ccc(NS(=O)(=O)c2ccc(-c3cnc(C4CC4)o3)cc2)cc1C`, for which the growth in assay [1] was 26.4% (inactive); in assay [3], 4.45% (active); in assay [4], 19.7% (inactive); in assay [8], 12.1% (inactive); in assay [5], 19.4% (inactive); in assay [6] it was 45% (inactive). Besides, in assay [7], the growth is 42.8% (inactive).

As for `Cc1c(/C=C/[N+](=O)[O-])ccc2c1[nH]c1ccccc12`, the growth in assay [1] was 78.1% (inactive); in assay [3], -11.2% (active); in assay [4] it was 77.7% (inactive); in assay [8], -11.9% (active); in assay [5], -97.8% (active); in assay [6] it was -30.7% (active). For the same compound, in assay [7], the growth is 52.4% (inactive).

Turning to `COc1ccc(/C=C2\Oc3cc(OCCCCN4CCCC4)ccc3C2=O)cc1`, the growth is 87.8% (inactive) in assay [1]; 96.5% (inactive) in assay [3]; 13.4% (inactive) in assay [4]; 39.6% (inactive) in assay [8]; 5.32% (active) in assay [5]; 91% (inactive) in assay [6]. Moreover, the growth in assay [7] is 70.5% (inactive).

Take `Cc1cc(N2CCCCC2)nc(NC2CCCC(Nc3ccnc4cc(Cl)ccc34)C2)n1` (centres undefined): the growth is -58.5% (active) in assay [1]; -92% (active) in assay [3]; -66.7% (active) in assay [4]; -50.2% (active) in assay [8]; -86.6% (active) in assay [5]; -62.3% (active) in assay [6]. Also, in assay [7], the growth was -29.7% (active).

For the compound `C=CC(=O)Nc1cccc(-c2nc(SC)nc(NCCN3CCOCC3)c2C#N)c1`, the growth was 87.7% (inactive) in assay [2]; 87.1% (inactive) in assay [3]; 108% (inactive) in assay [4]; 72.6% (inactive) in assay [8]; 95.3% (inactive) in assay [5]; 115% (inactive) in assay [6]. Also, the growth in assay [7] is 102% (inactive).

Turning to `CN1CCN(c2nc(NCCCCNc3ccnc4cc(Cl)ccc34)c3ccccc3n2)CC1`, the growth in assay [2] is 74.6% (inactive); in assay [3] it was -10.5% (active); in assay [4] it was 41.2% (inactive); in assay [8] it was 51.3% (inactive); in assay [5] it was 53.1% (inactive); in assay [6] it was 57.4% (inactive). Besides, the growth in assay [7] is 65.5% (inactive).

`CCOC(=O)c1c(C)oc2ncnc(N3CCN(C(=O)COc4ccc(SC)cc4)CC3)c12`: the growth in assay [1] is 61.7% (inactive); in assay [3], 103% (inactive); in assay [4], 102% (inactive); in assay [8], 92.6% (inactive); in assay [5] it was 91.6% (inactive); in assay [6] it was 110% (inactive). Moreover, in assay [7], the growth was 95.6% (inactive).

As to `Clc1ccc2c(NCCCCNc3nc(N4CCCCC4)nc4ccccc34)ccnc2c1`, the growth in assay [2] is 37% (inactive); in assay [3], -81.9% (active); in assay [4], -1.17% (active); in assay [8] it was 15.8% (inactive); in assay [5] it was -17.7% (active); in assay [6], -16.5% (active). In addition, the growth in assay [7] was 19.6% (inactive).

Take `COc1cc2nnc3c4cccnc4[nH]c3c2cc1OC`: the growth in assay [1] is 24.5% (inactive); in assay [3], 49.7% (inactive); in assay [4] it was 9.61% (active); in assay [8], 2.75% (active); in assay [6], 88% (inactive); in assay [7], 32% (inactive).

As for `CC1CCNC(C)C1` (centres undefined), the growth in assay [1] is 104% (inactive); in assay [3], 107% (inactive); in assay [4] it was 100% (inactive); in assay [8] it was 96.8% (inactive); in assay [5] it was 108% (inactive); in assay [6], 103% (inactive). The growth in assay [7] is 106% (inactive).

As to `COc1cc2nc(N3CCCC3)nc(NCCc3ccccc3)c2cc1OC`, the growth in assay [1] is 80.8% (inactive); in assay [3] it was 91.5% (inactive); in assay [4] it was 0.907% (active); in assay [8] it was 35.4% (inactive); in assay [5] it was 2.87% (active); in assay [6], 70.6% (inactive). In addition, the growth in assay [7] was 96.3% (inactive).

For the compound `Cn1ncc2c(=O)nc3c(-c4ccccc4)n[nH]n3c21`, the growth in assay [1] is 95.6% (inactive); in assay [3], 101% (inactive); in assay [4], 107% (inactive); in assay [8] it was 92.8% (inactive); in assay [5], 97.6% (inactive); in assay [6], 99.2% (inactive). Further, the growth in assay [7] is 113% (inactive).

As to `O=C1c2cccc3cccc(c23)C(=O)N1CCCCN1CCN(CCCCOc2ccc(-c3nc4ccc(N5CCOCC5)cc4[nH]3)cc2)CC1`, the growth in assay [1] was 77.2% (inactive); in assay [3], 88.3% (inactive); in assay [4], 95.1% (inactive); in assay [8], 74.1% (inactive); in assay [5], 69.1% (inactive); in assay [7], 92.1% (inactive).

On to `Cn1ccnc1C(=O)/C=C/c1ccccc1`, for which the growth is 18.4% (inactive) in assay [1]; 10.8% (inactive) in assay [3]; 5.92% (active) in assay [4]; 2.27% (active) in assay [8]; 9.05% (active) in assay [5]; -20.6% (active) in assay [7].
